Reference: PubChem BioAssay (NCATS)
Inconclusive results are not listed. Active and inactive are the calls of the source. The call rests on the fitted dose curve; in most records, active means well fitted cell-killing curve with a large enough effect; inconclusive means small, poorly fitted or top-dose-only effect, or effect the other way; inactive means flat fitted curve, though single readings scatter.

Assays:
Assay in all cases: Primary qHTS to identify gynecologic anti-cancer compounds using libraries of approved drugs and bioactive compounds (AID 1345084); further: nearly all actives have a fitted effect of over 55% in size
[1] = test system: C33A; details: Gynecologic cancer cell panel viability, ATPlite luminescence, 48 h; series mostly up to 57.5 µM
Summary of the method: (§1)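 Cells, 1,000 per well, were allowed to settle for 16 h at 37 C before compound addition. Five concentrations were tested for 48 h, and viability was read by ATPlite luminescence after 15 min at room temperature.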

[2] = test system: CAOV3; details: Gynecologic cancer cell panel viability, ATPlite luminescence, 48 h; series mostly up to 57.5 µM
Summary of the method: as §1

[3] = test system: CASKI; details: Gynecologic cancer cell panel viability, ATPlite luminescence, 48 h; series mostly up to 57.5 µM
Summary of the method: as §1

[4] = test system: Es-2; details: Gynecologic cancer cell panel viability, ATPlite luminescence, 48 h; series mostly up to 57.5 µM
Summary of the method: as §1

[5] = test system: HeLa; details: Gynecologic cancer cell panel viability, ATPlite luminescence, 48 h; series mostly up to 57.5 µM
Summary of the method: as §1

[6] = test system: Hek293T; details: Gynecologic cancer cell panel viability, ATPlite luminescence, 48 h, control line for the selectivity index; series mostly up to 57.5 µM
Summary of the method: as §1

[7] = test system: JEG-3; details: Gynecologic cancer cell panel viability, ATPlite luminescence, 48 h; series mostly up to 57.5 µM
Summary of the method: as §1

[8] = test system: OV90; details: Gynecologic cancer cell panel viability, ATPlite luminescence, 48 h; series mostly up to 57.5 µM
Summary of the method: as §1

[9] = test system: PA-1; details: Gynecologic cancer cell panel viability, ATPlite luminescence, 48 h; series mostly up to 57.5 µM
Summary of the method: as §1

[10] = test system: SKOV3; details: Gynecologic cancer cell panel viability, ATPlite luminescence, 48 h; series mostly up to 57.5 µM
Summary of the method: as §1

[11] = test system: Tov-21-G; details: Gynecologic cancer cell panel viability, ATPlite luminescence, 48 h; series mostly up to 57.5 µM
Summary of the method: as §1

[12] = test system: Tov112D; details: Gynecologic cancer cell panel viability, ATPlite luminescence, 48 h; series mostly up to 57.5 µM
Summary of the method: as §1
On the % scale 0 is the no-effect control and ±100 the full control effect.

COc1cc(C(=O)O[C@H]2[C@@H]3C=CO[C@@H](O[C@@H]4O[C@H](CO)[C@@H](O)[C@H](O)[C@H]4O)[C@@H]3[C@@]3(CO)O[C@@H]23)ccc1O
inactive: Potency [1] | Potency [2] | Potency [3] | Potency [4] | Potency [5] | Potency [6] | Potency [7] | Potency [8] | Potency [9] | Potency [10] | Potency [11] | Potency [12]

CCN1C[C@]2(COC(=O)c3ccccc3N3C(=O)C[C@H](C)C3=O)CC[C@H](OC)[C@@]34[C@@H]5C[C@H]6[C@H](OC)[C@@H]5[C@](O)(C[C@@H]6OC)[C@](O)([C@@H](OC)[C@H]23)[C@@H]14
inactive: Potency [1] | Potency [2] | Potency [3] | Potency [4] | Potency [5] | Potency [6] | Potency [7] | Potency [8] | Potency [9] | Potency [10] | Potency [11] | Potency [12]

CC(CCc1ccc(O)cc1)O[C@@H]1O[C@H](CO[C@H]2OC[C@](O)(CO)[C@H]2O)[C@@H](O)[C@H](O)[C@H]1O (stereo partly drawn)
inactive: Potency [1] | Potency [2] | Potency [3] | Potency [4] | Potency [5] | Potency [6] | Potency [7] | Potency [8] | Potency [9] | Potency [10] | Potency [11] | Potency [12]

CC(=O)OC12C(O)C(C)C3(O)C4C=C(C)C(=O)C4CC(CO)=CC3C1C2(C)C (stereo not drawn)
inactive: Potency [1] | Potency [2] | Potency [3] | Potency [4] | Potency [5] | Potency [6] | Potency [7] | Potency [8] | Potency [9] | Potency [10] | Potency [11] | Potency [12]

CCCN1CCO[C@H]2c3cc(O)ccc3OC[C@@H]21
inactive: Potency [1] | Potency [2] | Potency [3] | Potency [4] | Potency [5] | Potency [6] | Potency [7] | Potency [8] | Potency [9] | Potency [10] | Potency [11] | Potency [12]

CC(C)(C)c1cc(C(C)(C)C)c2c(c1)C(O)(C(F)(F)F)C(=O)O2 (stereo not drawn)
inactive: Potency [1] | Potency [2] | Potency [3] | Potency [4] | Potency [5] | Potency [6] | Potency [7] | Potency [8] | Potency [9] | Potency [10] | Potency [11] | Potency [12]

CN1CCCC1CCOC(c1cc2nccc(C(=O)O)c2[nH]1)c1ccccc1Cl (stereo not drawn)
inactive: Potency [1] | Potency [2] | Potency [3] | Potency [4] | Potency [5] | Potency [6] | Potency [7] | Potency [8] | Potency [9] | Potency [10] | Potency [11] | Potency [12]

CC(=O)O[C@H]1C[C@@H](OC(C)=O)C(C)(C)C2C[C@@H](O)[C@]3(C)C(CC[C@@]4(C)[C@H](C5=CC(=O)OC5O)C[C@H]5O[C@]543)[C@]21C (stereo partly drawn)
inactive: Potency [1] | Potency [2] | Potency [3] | Potency [4] | Potency [5] | Potency [6] | Potency [7] | Potency [8] | Potency [9] | Potency [10] | Potency [11] | Potency [12]

C=C(CO)C(=O)O[C@H]1C/C(C)=C/CC/C(CO)=C/[C@H]2OC(=O)C(=C)[C@H]12
inactive: Potency [1] | Potency [2] | Potency [3] | Potency [4] | Potency [5] | Potency [6] | Potency [7] | Potency [8] | Potency [9] | Potency [10] | Potency [11] | Potency [12]

COC1CC(OC2CCC3(C)C(=CCC4C3CCC3(C)C(C(C)OC5OC(COC6OC(CO)C(O)C(O)C6O)C(O)C(O)C5O)CCC43O)C2)OC(C)C1OC1OC(C)C(O)C(OC)C1O (stereo not drawn)
inactive: activity change, negative = cytotoxicity [1] 6.28% [at 11.6 µM] | activity change, negative = cytotoxicity [2] 3.88% [at 11.6 µM] | activity change, negative = cytotoxicity [3] 4.6% [at 11.6 µM] | activity change, negative = cytotoxicity [4] -3.02% [at 11.6 µM] | activity change, negative = cytotoxicity [5] -1.19% [at 11.6 µM] | activity change, negative = cytotoxicity [6] 5.95% [at 11.6 µM] | activity change, negative = cytotoxicity [7] -7.91% [at 11.6 µM] | activity change, negative = cytotoxicity [8] 0.938% [at 11.6 µM] | activity change, negative = cytotoxicity [9] 2.38% [at 11.6 µM] | activity change, negative = cytotoxicity [10] 25.2% [at 11.6 µM] | activity change, negative = cytotoxicity [11] 6.16% [at 11.6 µM] | activity change, negative = cytotoxicity [12] -0.166% [at 11.6 µM]

COCC1OC(=O)c2coc3c2C1(C)C1=C(C3=O)C2CCC(=O)C2(C)CC1O (stereo not drawn)
inactive: Potency [1] | Potency [2] | Potency [3] | Potency [4] | Potency [5] | Potency [6] | Potency [7] | Potency [8] | Potency [9] | Potency [10] | Potency [11] | Potency [12]

CN1C(=O)c2ccccc2NC(=O)C1Cc1ccccc1 (stereo not drawn)
inactive: Potency [1] | Potency [2] | Potency [3] | Potency [4] | Potency [5] | Potency [6] | Potency [7] | Potency [8] | Potency [9] | Potency [10] | Potency [11] | Potency [12]

C=C(C)[C@H]1O[C@H]2CC[C@@]3(C)[C@@](O)(CC[C@H]4[C@@H]5OC(C)(C)[C@H]6C[C@@H]7C(=C)Cc8c(Cl)cc9[nH]c(c5c9c8[C@@]76O)[C@@]43C)[C@]23O[C@@H]3[C@H]1O
inactive: Potency [1] | Potency [2] | Potency [3] | Potency [4] | Potency [5] | Potency [6] | Potency [7] | Potency [8] | Potency [9] | Potency [10] | Potency [11] | Potency [12]

N#C[C@@H](O[C@@H]1O[C@H](CO[C@@H]2O[C@H](CO)[C@@H](O)[C@H](O)[C@H]2O)[C@@H](O)[C@H](O)[C@H]1O)c1ccccc1
inactive: Potency [1] | Potency [2] | Potency [3] | Potency [4] | Potency [5] | Potency [6] | Potency [7] | Potency [8] | Potency [9] | Potency [10] | Potency [11] | Potency [12]
